Where “and” joins values, the source holds several entries; their conditions need not be identical. Equal entries are not always repeated. Results filed as inconclusive are left out. Some compounds were tested as several samples or in several runs, with calls that do not always agree. Calls of active or inactive are those of the source. Unless noted, calls follow the shape of the full dose curve.
Columns and labels:
[1] = target: Peroxisome proliferator-activated receptor delta (Homo sapiens) (UniProt Q03181); assay: qHTS assay for small molecule agonists of peroxisome proliferator-activated receptor delta signaling (AID 588534);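 also: 0% = DMSO basal wells and 100% = positive control agonist at 10 µM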
Procedure, shortened: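 Agonist-mode beta-lactamase reporter readout (CCF4 dye, 2 h at RT) after 18 h at 37 °C exposure to a titration; Hill-equation fitting gave EC50 and maximal response.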

[2] = Primary qHTS for inhibitors of SARS-S pseudo-typed particle cell entry (AID 1479145); details: outcome: dose series up to 57.1 µM unless noted; also: nearly all actives have a fitted effect of over 45% in size; as to activity change, negative = inhibition: % is scaled to controls: 0 for no effect and ±100 for the full control effect
[3] = Primary qHTS for Huh7 cytotoxicity: counterscreen for inhibitors of MERS-S pseudotyped particle cell entry (AID 1479147); details: outcome: dose series up to 57.1 µM unless noted
[4] = Primary qHTS for inhibitors of MERS-S pseudo-typed particle cell entry (AID 1479149); details: outcome: dose series up to 57.1 µM unless noted; also: nearly all actives have a fitted effect of over 60% in size; as to activity change, negative = inhibition: % is scaled to controls: 0 for no effect and ±100 for the full control effect
[5] = Primary qHTS for Vero E6 cytotoxicity: counterscreen for inhibitors of SARS-S pseudo-typed particle cell entry (AID 1479150); details: outcome: dose series up to 57.1 µM unless noted
[6] = Cytotoxicity counterscreen for inhibitors of SARS-CoV-2 cell entry (AID 1645845); details: outcome: dose series up to 57.1 µM unless noted; also: nearly all actives have a fitted effect of over 50% in size
Procedure, shortened: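 After a 15 min room-temperature ATPLite 1step step, luminescence reflected ATP remaining in HEK293-ACE2 cells exposed to compound for 1 h plus 48 h at 37 C, with percent activity set by cell and no-cell controls.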

[7] = Primary qHTS to identify inhibitors of SARS-CoV-2 cell entry (AID 1645846); details: SARS-CoV-2 pseudovirus cell entry assay, luminescence; activity change, negative = inhibition: at 57.1 µM (top of the series) unless noted; also: nearly all actives have a fitted effect of over 45% in size
Procedure, shortened: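 Using luciferase-reporting pseudoviruses carrying Wuhan-Hu-1 spike, the screen tracks entry into stably ACE2-expressing cells over 48 hr. Activity is expressed relative to spike particles versus particles lacking any fusion protein.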

[8] = target: Glutathione peroxidase 1 (Homo sapiens) (UniProt P07203); assay: Primary qHTS Assay for Inhibitors of Recombinant Selenoprotein Glutathione Peroxidase 1 (GPX1) (AID 1845191; active = well fitted curve in the direction sought with a large enough effect; an effect the other way counts as inactive or inconclusive; also: nearly all actives have a fitted effect of over 65% in size)
Procedure, shortened: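 GPX1 10 nM, GR 100 nM, GSH 1 mM, NADPH 0.5 mM, CHP 0.5 mM (final). 30-min cpd preincubation, RT. Ex340/Em450 read t=0, t=15 min.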

[9] = qHTS assay for small molecule agonists of retinoid X receptor alpha signaling (AID 588544); details: HEK293T RXRa-UAS-bla, beta-lactamase reporter, 18 h; 530 nm emission;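 as to activation: 0% = DMSO basal wells and 100% = reference agonist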
[10] = target: Retinoic acid receptor RXR-alpha (Homo sapiens) (UniProt P19793); assay: as above
[11] = target: Thyroid hormone receptor beta (Homo sapiens) (UniProt P10828); assay: qHTS assay for small molecule agonists of thyroid hormone receptor beta signaling (AID 588545)
Procedure, shortened: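 In this cell-based screen, titrated compounds act on HEK 293 cells held in medium with 2% charcoal/dextran FBS, NEAA and pyruvate for 18 hrs at 37 C. Responses are expressed relative to T3 (10 nM) as 100% and basal DMSO as 0%.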

[12] = qHTS assay for small molecule agonists of the antioxidant response element (ARE) signaling pathway (AID 651741; active = well fitted activation curve with a large enough effect in the signal ratio; the % refers to the signal ratio; also: potency is read from the fitted curve at half-maximal effect; as to activation: % of control where 0% means no effect)
Procedure, shortened: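 Reporter: beta-lactamase under ARE, stably in HepG2. Exposure: 16 h, 37 C, compounds delivered in DMSO by pin tool after 5 h cell preincubation. Readout: FRET substrate fluorescence after 2 h at RT.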

[13] = KB-8-5-11 P-gp reporter qHTS against the NCATS DSHEA and TCM libraries (AID 1919977; active = well fitted curve in the direction sought with a large enough effect; an effect the other way counts as inactive or inconclusive; also: 0% is about no effect)
Procedure, shortened: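 Viability of drug-resistant KB-8-5-11 cells is measured by CellTiter-Glo luminescence following roughly 72 h treatment at 37C. Substances were titrated, with bortezomib as intraplate control.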

[14] = target: Phospholipid hydroperoxide glutathione peroxidase GPX4 (Homo sapiens) (UniProt P36969); assay: Primary qHTS Assay for Inhibitors of Recombinant Selenoprotein Glutathione Peroxidase 4 (GPX4) (AID 1845192; active = well fitted curve in the direction sought with a large enough effect; an effect the other way counts as inactive or inconclusive; also: % is scaled to controls: 0 for no effect and ±100 for the full control effect; nearly all actives have a fitted effect of over 65% in size)
Procedure, shortened: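 qHTS, GR-coupled: GPX4 200 nM + cpd 30 min RT → GSH 1 mM, NADPH 0.5 mM, GR 100 nM → CHP 0.5 mM start; fluor 340/450 at t0 and t15 min; no-enzyme wells as control.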

[15] = target: Alpha-galactosidase (Coffea arabica) (UniProt Q42656); assay: Counterscreen for Glucocerebrosidase Inhibitors: qHTS Assay for Coffee Bean alpha-Galactosidase at pH 4.5 (AID 957; active = well fitted curve in the direction sought with a large enough effect; an effect the other way counts as inactive or inconclusive;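 also: plate controls were enzyme alone for no effect and no enzyme for full effect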)
Procedure, shortened: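 Fluorogenic qHTS at pH 4.5 (citrate buffer with Tween-20): 2 nM enzyme, 80 uM 4-MU-alpha-galactoside substrate, compound titrated 0.7 nM to 77 uM, 20 min room temperature. Glycine/NaOH stop; 4-MU read Ex 365/Em 440; Hill-equation AC50 against no-enzyme and enzyme controls.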

[16] = Validation screen for inhibitors of Lassa infection (AID 463096); also: % is scaled to controls: 0 for no effect and ±100 for the full control effect
[17] = target: Bile acid receptor (Homo sapiens) (UniProt Q96RI1); assay: qHTS assay for small molecule agonists of farnesoid X receptor signaling (AID 588527); details: HEK293T FXR-UAS-bla, beta-lactamase ratio, 16 h; stronger effect = higher value;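 also: 0% = vehicle basal and 100% = reference agonist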
Procedure, shortened: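 FXR-UAS-bla HEK293T, 10% dialyzed FBS; cpds up to 92 uM titration, 16 h 37 C; CCF4 dye 2 h RT; fluorescence. Normalized to chenodeoxycholic acid 100 uM (100%) and DMSO (0%); Hill fit gives EC50, efficacy.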

[18] = target: Glucocorticoid receptor (Homo sapiens) (UniProt P04150); assay: qHTS assay for small molecule agonists of glucocorticoid receptor signaling (AID 588532; active = well fitted curve in the direction sought with a large enough effect in the signal ratio, with a control signal flat; the % refers to the signal ratio;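 also: 100% = dexamethasone at 0.1 µM and 0% = DMSO only wells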); details: HeLa MMTV-bla, beta-lactamase ratio, agonist, 18 h; stronger effect = higher value; percent of dexamethasone control, DMSO zero
Procedure, shortened: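 Titration series, up to 92 uM, applied to GRE-bla HeLa cells for 18 h at 37 C. Detection by CCF4 FRET substrate after 2 h at RT.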

[19] = target: Vitamin D3 receptor (Homo sapiens) (UniProt P11473); assay: qHTS assay for small molecule agonists of vitamin D receptor signaling (AID 588543);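 also: 0% = DMSO basal and 100% = reference agonist control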
Procedure, shortened: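 Measured: β-lactamase reporter activity (CCF4, 405 nm excitation, 460/530 nm emission) in HEK293T VDR-UAS-bla cells after 16 h compound exposure at 37 °C. Normalization against 50 nM 1α,25-dihydroxyvitamin D3 and DMSO; Hill-fit EC50.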

[20] = target: Luciferin 4-monooxygenase (Photinus pyralis) (UniProt P08659); assay: Biochemical firefly luciferase enzyme assay for NPC (AID 624030; active = well fitted curve in the direction sought with a large enough effect; an effect the other way counts as inactive or inconclusive;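 also: purified P. pyralis luciferase at 10 nM with luciferin and ATP substrate; 0% = DMSO and -100% = full luciferase inhibition by PTC124 control; nearly all actives have a fitted effect of over 70% in size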)
Procedure, shortened: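 Counter-screen for direct inhibition of the luciferase enzyme by approved-drug library compounds, run at 10 nM enzyme in 50 mM Tris acetate (final). Luminescence was read within 5 min of enzyme-buffer addition and normalized to PTC124 versus DMSO (0%).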

Chain of Thyroid hormone receptor beta (Homo sapiens) (P10828 whole entry, looked up): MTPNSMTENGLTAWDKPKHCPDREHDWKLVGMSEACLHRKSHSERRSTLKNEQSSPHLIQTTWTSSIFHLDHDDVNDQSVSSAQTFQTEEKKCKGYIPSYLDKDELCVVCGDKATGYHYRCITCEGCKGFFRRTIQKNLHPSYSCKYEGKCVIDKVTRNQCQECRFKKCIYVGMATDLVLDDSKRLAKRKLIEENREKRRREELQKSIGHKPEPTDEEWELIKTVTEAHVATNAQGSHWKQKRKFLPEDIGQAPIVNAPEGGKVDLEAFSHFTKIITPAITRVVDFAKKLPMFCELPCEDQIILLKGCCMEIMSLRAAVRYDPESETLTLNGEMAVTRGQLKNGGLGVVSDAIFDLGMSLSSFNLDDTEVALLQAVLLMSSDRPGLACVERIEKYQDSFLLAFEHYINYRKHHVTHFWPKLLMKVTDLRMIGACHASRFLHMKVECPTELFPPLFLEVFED
Chain of Retinoic acid receptor RXR-alpha (Homo sapiens) (P19793 whole entry, looked up): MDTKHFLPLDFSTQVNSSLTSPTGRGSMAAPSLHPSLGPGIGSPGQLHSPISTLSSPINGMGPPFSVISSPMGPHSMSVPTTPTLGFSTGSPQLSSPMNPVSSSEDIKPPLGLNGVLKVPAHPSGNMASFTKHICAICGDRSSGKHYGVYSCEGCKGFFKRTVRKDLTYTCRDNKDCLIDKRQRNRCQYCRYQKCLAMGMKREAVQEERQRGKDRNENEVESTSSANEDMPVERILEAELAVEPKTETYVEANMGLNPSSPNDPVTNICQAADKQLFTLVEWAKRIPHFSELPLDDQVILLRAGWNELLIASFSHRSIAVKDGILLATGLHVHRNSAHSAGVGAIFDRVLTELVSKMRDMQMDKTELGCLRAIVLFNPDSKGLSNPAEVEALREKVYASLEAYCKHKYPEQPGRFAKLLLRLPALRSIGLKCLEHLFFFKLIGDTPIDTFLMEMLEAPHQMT
Chain of Peroxisome proliferator-activated receptor delta (Homo sapiens) (Q03181 whole entry, looked up): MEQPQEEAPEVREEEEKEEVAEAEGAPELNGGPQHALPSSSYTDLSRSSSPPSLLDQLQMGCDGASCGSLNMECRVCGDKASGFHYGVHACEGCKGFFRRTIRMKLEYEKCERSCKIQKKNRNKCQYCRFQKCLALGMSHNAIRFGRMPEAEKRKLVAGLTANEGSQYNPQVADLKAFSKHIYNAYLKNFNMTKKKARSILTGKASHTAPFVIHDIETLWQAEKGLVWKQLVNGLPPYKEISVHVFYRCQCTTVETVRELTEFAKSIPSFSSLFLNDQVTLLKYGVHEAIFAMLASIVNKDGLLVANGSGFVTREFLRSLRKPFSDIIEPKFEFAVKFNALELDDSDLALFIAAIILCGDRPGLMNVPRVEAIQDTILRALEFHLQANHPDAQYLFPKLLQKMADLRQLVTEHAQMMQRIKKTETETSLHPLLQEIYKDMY
Chain of Vitamin D3 receptor (Homo sapiens) (P11473 whole entry, looked up): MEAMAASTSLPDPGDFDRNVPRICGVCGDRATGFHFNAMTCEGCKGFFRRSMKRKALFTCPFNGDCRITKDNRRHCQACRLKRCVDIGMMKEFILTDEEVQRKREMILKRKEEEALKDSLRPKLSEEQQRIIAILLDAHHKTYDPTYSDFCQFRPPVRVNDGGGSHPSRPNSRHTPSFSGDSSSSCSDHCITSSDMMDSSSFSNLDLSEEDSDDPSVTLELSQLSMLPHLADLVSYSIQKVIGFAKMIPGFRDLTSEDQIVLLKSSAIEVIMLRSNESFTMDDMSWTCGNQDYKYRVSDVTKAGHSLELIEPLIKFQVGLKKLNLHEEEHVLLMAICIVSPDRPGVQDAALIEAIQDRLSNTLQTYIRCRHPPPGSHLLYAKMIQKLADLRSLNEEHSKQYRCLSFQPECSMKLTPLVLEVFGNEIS
Chain of Glucocorticoid receptor (Homo sapiens) (P04150 whole entry, looked up): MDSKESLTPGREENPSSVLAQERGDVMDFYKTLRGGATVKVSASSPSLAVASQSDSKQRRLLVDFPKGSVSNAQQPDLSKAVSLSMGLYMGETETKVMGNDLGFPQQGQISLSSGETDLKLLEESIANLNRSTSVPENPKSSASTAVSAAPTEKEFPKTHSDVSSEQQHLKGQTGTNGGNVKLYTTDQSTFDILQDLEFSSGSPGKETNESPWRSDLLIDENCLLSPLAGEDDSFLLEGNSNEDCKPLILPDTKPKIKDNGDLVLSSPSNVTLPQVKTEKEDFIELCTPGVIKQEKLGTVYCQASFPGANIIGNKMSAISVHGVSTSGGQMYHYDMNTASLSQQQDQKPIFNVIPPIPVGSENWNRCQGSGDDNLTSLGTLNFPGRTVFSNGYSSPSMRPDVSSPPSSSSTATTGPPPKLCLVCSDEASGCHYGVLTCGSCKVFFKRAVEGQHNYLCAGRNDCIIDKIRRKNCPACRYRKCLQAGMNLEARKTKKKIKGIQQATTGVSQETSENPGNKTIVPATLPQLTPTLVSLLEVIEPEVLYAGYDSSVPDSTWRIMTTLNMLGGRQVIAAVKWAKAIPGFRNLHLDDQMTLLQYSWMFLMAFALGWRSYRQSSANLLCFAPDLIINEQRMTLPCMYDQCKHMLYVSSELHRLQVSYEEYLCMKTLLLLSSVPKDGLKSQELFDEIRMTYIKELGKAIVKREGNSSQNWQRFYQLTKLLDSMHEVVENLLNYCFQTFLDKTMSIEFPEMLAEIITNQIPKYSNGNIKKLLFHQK
Chain of Glutathione peroxidase 1 (Homo sapiens) (P07203 whole entry, looked up): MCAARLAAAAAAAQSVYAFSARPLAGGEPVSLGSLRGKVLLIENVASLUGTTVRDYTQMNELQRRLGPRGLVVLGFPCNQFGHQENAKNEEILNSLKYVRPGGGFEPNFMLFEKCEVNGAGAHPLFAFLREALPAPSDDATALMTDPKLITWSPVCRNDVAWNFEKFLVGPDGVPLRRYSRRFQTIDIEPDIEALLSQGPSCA
Chain of Alpha-galactosidase (Coffea arabica) (Q42656 whole entry, looked up): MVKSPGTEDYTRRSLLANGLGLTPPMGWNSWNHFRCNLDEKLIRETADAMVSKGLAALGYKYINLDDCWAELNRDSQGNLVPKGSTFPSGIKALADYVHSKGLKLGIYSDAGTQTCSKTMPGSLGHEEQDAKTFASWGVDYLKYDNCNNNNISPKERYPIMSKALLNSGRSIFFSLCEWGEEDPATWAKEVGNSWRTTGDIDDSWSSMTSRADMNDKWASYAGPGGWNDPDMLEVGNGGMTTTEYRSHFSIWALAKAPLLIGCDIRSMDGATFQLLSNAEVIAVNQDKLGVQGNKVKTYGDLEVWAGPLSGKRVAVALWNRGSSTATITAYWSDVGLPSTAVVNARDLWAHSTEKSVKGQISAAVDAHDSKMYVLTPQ
Chain of Phospholipid hydroperoxide glutathione peroxidase GPX4 (Homo sapiens) (P36969 whole entry, looked up): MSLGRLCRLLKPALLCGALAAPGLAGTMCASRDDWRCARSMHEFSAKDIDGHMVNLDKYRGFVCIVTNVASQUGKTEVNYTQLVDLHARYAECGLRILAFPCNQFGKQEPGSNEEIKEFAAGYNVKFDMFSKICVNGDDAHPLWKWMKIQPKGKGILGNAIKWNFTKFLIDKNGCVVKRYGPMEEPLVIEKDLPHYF
Chain of Bile acid receptor (Homo sapiens) (Q96RI1 whole entry, looked up): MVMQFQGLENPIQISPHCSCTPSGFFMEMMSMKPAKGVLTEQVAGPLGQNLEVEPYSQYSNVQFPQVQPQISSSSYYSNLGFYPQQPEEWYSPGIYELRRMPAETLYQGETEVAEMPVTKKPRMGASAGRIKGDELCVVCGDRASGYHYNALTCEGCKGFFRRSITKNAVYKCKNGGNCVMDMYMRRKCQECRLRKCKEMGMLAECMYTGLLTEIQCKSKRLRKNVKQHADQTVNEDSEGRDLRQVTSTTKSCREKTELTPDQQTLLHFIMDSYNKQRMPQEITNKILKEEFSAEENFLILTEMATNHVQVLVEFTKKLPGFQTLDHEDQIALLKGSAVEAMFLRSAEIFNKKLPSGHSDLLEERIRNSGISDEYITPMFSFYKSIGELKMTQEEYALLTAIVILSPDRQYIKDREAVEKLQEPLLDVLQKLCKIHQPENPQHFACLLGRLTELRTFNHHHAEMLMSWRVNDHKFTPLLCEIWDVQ
Chain of Luciferin 4-monooxygenase (Photinus pyralis) (P08659 whole entry, looked up): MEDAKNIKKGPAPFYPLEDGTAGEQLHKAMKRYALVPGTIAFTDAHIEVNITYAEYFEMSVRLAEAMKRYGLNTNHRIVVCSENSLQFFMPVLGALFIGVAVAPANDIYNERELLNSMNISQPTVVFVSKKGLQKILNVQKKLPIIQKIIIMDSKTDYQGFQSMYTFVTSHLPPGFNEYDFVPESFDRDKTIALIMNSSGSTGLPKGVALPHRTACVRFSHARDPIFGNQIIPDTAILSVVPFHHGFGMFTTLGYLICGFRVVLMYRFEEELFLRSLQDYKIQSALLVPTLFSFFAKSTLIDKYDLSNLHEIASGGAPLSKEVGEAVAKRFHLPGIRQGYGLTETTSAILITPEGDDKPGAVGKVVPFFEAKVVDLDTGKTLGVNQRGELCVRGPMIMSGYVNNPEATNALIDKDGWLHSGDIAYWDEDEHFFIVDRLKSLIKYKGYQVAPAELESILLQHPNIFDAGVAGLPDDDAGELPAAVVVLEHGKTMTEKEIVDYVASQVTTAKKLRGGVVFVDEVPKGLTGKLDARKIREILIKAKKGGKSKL

CC1(C)S[C@@H]2[C@H](NC(=O)COc3ccccc3)C(=O)N2[C@H]1C(=O)O
inactive: outcome [1] | Potency [2] | Potency [3] | Potency [4] | Potency [5] | Potency [6]
-8.38%: activity change, negative = inhibition [7]

CN(C)Cc1ccccc1
inactive: outcome [1] | Potency [2] | Potency [3] | Potency [4] | Potency [5] | Potency [6]

C=CCCCCCCCCC(=O)O[C@H]1CC[C@H]2[C@@H]3CCC4=CC(=O)C=C[C@]4(C)[C@H]3CC[C@]12C
inactive: Potency [2] | Potency [3] | Potency [4] | Potency [5] | Potency [6] | Potency [8]

CN1CCc2nc(C(=O)N[C@@H]3C[C@@H](C(=O)N(C)C)CC[C@@H]3NC(=O)C(=O)Nc3ccc(Cl)cn3)sc2C1
inactive: Potency [2] | Potency [3] | Potency [4] | Potency [5]
-19.9%: activity change, negative = inhibition [7]

Cc1cccc(O)c1
-15.1%: max response [9]
inactive: outcome [1] | Potency [10] | outcome [11] | Potency [2] | Potency [3] | Potency [4] | Potency [5] | Potency [6]
355 µM (active) and inactive: Potency [12]

c1ccc2scnc2c1
inactive: outcome [1] | Potency [2] | Potency [3] | Potency [4] | Potency [5] | Potency [6]
-27.1%: activity change, negative = inhibition [7]

CC(C)=CCC/C(C)=C/CC/C(C)=C/CC/C(C)=C/CC1=C(C)C(=O)c2ccccc2C1=O
inactive: Potency [2] | Potency [3] | Potency [4] | Potency [5] | Potency [6] | Potency [13]

COC1(O[C@H]2CC[C@H]3[C@@H]4CC[C@H]5C[C@@H]6S[C@@H]6C[C@]5(C)[C@H]4CC[C@]23C)CCCC1
inactive: Potency [2] | Potency [3] | Potency [4] | Potency [5] | Potency [6] | Potency [7] | Potency [8] | Potency [14]

CC(=O)OCC(=O)[C@@]12OC3(CCCC3)O[C@@H]1C[C@H]1[C@@H]3CCC4=CC(=O)C=C[C@]4(C)[C@@]3(F)[C@@H](O)C[C@@]12C
inactive: Potency [2] | Potency [3] | Potency [4] | Potency [5] | Potency [7]

C[C@@](Cc1ccc(O)c(O)c1)(NN)C(=O)O
inactive: outcome [15] | Potency [16] | Potency [2] | Potency [3] | Potency [4] | Potency [5] | Potency [6] | Potency [7]

O=CCCCC=O
inactive: activation [17] -2.56% | outcome [1] | Potency [2] | Potency [3] | Potency [4] | Potency [5] | Potency [6]

CC/C=C\C/C=C\C/C=C\C/C=C\C/C=C\C/C=C\CCC(=O)O
3.74%: activity change, negative = inhibition [7]
inactive: Potency [2] | Potency [3] | Potency [4] | Potency [5] | Potency [6] | Potency [13]

CC1(C)C(C=C(Cl)Cl)C1C(=O)OCc1cccc(Oc2ccccc2)c1 (stereo not drawn)
inactive: activation [18] 2.68% and -0.215% and 2.06% | outcome [1] | outcome [19] | Potency [10] | outcome [11] | Potency [20] | Potency [12] | Potency [2] | Potency [3] | Potency [4] | Potency [5] | Potency [6]
-7.32% and -8.4%: max response [9]

CC1=C(/C=C/C(C)=C/C=C/C(C)=C/CO)C(C)(C)CCC1
inactive: outcome [1] | Potency [2] | Potency [3] | Potency [4] | Potency [5] | Potency [6] | Potency [13]
-23.2%: activity change, negative = inhibition [7]

CC(=O)OCC(=O)[C@@]1(O)CC[C@H]2[C@@H]3C[C@H](C)C4=CC(=O)C=C[C@]4(C)[C@H]3[C@@H](O)C[C@@]21C
inactive: Potency [2] | Potency [3] | Potency [4] | Potency [6] | Potency [7]

CCCCCC/C=C\CCCCCCCC(=O)O
inactive: Potency [2] | Potency [3] | Potency [4] | Potency [6] | Potency [13]

O=C(O)CC(O)CC(O)/C=C/c1c(C2CC2)nc2ccccc2c1-c1ccc(F)cc1 (stereo not drawn)
inactive: Potency [2] | Potency [3] | Potency [4] | Potency [6] | Potency [7]

O[C@@H]1[C@@H](O)[C@@H](O)OC[C@@H]1O
inactive: Potency [2] | Potency [3] | Potency [4] | Potency [5]
-10.9% [at 171 µM]: activity change, negative = inhibition [7]

C=C/C=C\CC1=C(C)[C@@H](OC(=O)[C@H]2[C@H](C=C(C)C)C2(C)C)CC1=O
inactive: Potency [2] | Potency [3] | Potency [4] | Potency [5] | Potency [8]
